Drawing on PubChem BioAssay AID1845224 (National Center for Advancing Translational Sciences (NCATS), 2023), this text covers Potency for 31 molecules.

Inconclusive results are not listed. Entries that show only a call come without a potency. The source made the active and inactive calls. The call rests on the fitted dose curve; in most records, active means well fitted curve in the direction sought with a large enough effect; inconclusive means small, poorly fitted or top-dose-only effect, or another doubt; inactive means no such curve, though single readings can be large or run the other way.
Potency means the concentration at half of the fitted maximal effect.

The subject of the test is NanoLuc luciferase (engineered Oplophorus gracilirostris luciferase). The test can be described thus: Confirmatory Nanoluciferase (NLuc) qHTS assay for identification of artifact compounds. Particulars: secreted NLuc in S16 cell medium, luminescence, 5 min; series mostly up to 39 µM. In short, it runs like this:
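Conditioned medium from NLuc-expressing S16 cells (diluted 1:55) was incubated with compounds for 15 min at room temperature. Nano-Glo substrate (1:100) was then added, and luminescence was read after 5 min.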
As for `CCSc1ncc(Cl)c(C(=O)Nc2c(C(=O)Nc3cccc(C)c3)oc3ccccc23)n1`, the Potency entry was “inactive”.

For the molecule `COc1ccc(CNC(=O)C(=O)NCC(c2ccco2)S(=O)(=O)c2ccc(C)cc2)cc1` (stereo unspecified), the Potency result is “inactive”.

With `CCc1ccc(Cn2c(CNS(=O)(=O)c3ccc(Cl)s3)nc3cccnc32)cc1`, the Potency entry is “inactive”.

Take `O=C1c2ccccc2C(=O)N1Cc1ccccn1`: the Potency entry is “inactive”.

As for `O=C(Oc1ccccc1Cl)c1cc(-c2ccc3c(c2)OCCO3)on1`, the Potency is 1.54 µM (active).

Regarding `C=C[C@@]1(C)CC(=O)[C@]2(O)[C@@]3(C)[C@@H](O)CCC(C)(C)[C@@H]3[C@H](OC(=O)CCN(C)C)[C@H](OC(C)=O)[C@@]2(C)O1`, the Potency result is “inactive”.

Consider `COc1ccc(NC(=O)c2csnn2)cc1Cl`, for which the Potency entry is “inactive”.

With `O=C(COc1ccc(Cl)cc1)Nc1ccc2nc(SCC(=O)N3CCCC3)sc2c1`, the Potency result was “inactive”.

Turning to `COc1ccc(OC(=O)c2nc(SCc3ccccc3F)ncc2Cl)cc1`, the Potency entry was “inactive”.

Regarding `Cc1cc(C)cc(NC(=O)CSc2oc(-c3cccs3)nc2S(=O)(=O)c2ccccc2)c1`, the Potency result is “inactive”.

Take `Cc1ccc(-c2nc(=Nc3ccccc3)sn2-c2ccccc2)cc1`: the Potency entry was “inactive”.

As for `CCOC(=O)c1ccc(N2C(=O)c3[nH]nc(-c4ccc(C)cc4)c3C2c2ccc(O)cc2)cc1` (stereo unspecified), the Potency entry was “inactive”.

Take `CC1CCN(c2ccc(-c3nc(C(C)C)no3)cc2[N+](=O)[O-])CC1`: the Potency result was “inactive”.

As for `Cc1ccc(C)c(N2CCN(C(=O)c3ccc(Nc4nc5ccccc5n5nnnc45)cc3)CC2)c1`, the Potency entry was “inactive”.

Take `CN(C)C=O`: the Potency entry is “inactive”.

Take `COc1ccc(-n2nc(C(=O)Nc3cccc(C)n3)c3c4ccccc4n(C)c3c2=O)cc1`: the Potency entry was “inactive”.

Take `O=c1c2ccccc2nc2sc(Nc3ccc(Br)cc3)nn12`: the Potency result was “inactive”.

With `Cc1cccc(-c2noc(-c3ccc(NCc4ccco4)c([N+](=O)[O-])c3)n2)c1`, the Potency entry is “inactive”.

Regarding `Cc1c(NC(=O)C(C)(C)C)cccc1-c1nc2ccccc2s1`, the Potency result was “inactive”.

As to `COc1ccc(NC(=O)c2cnn3c(-c4ccccc4)cc(C)nc23)cc1`, the Potency entry was “inactive”.

Turning to `CCOc1ccccc1C(=O)Nc1cccc2ccc(C)nc12`, the Potency entry is “inactive”.

Take `CCOC(=O)C1=C(CNCc2ccc(Cl)cc2)NC(=O)NC1c1ccccc1` (stereo unspecified): the Potency result is “inactive”.

With `Cc1ccc2nc(-c3cccnc3)c(Nc3ccccc3C)n2c1`, the Potency entry is “inactive”.

As for `CC1=CC23C(=O)C(C=C(CO)[C@@H](O)[C@]2(O)[C@H]1O)[C@H]1[C@@H](C[C@H]3C)C1(C)C` (stereo partly specified), the Potency entry is “inactive”.

For the molecule `Cc1ccc(N2CC(NC(=O)C(=O)c3c[nH]c4ccccc34)CC2=O)cc1` (stereo unspecified), the Potency result was “inactive”.

Consider `COc1ccc(NC(=O)CSc2c3c(nc4ccccc24)CCC3)cc1Cl`, for which the Potency result is “inactive”.

Regarding `N#C/C(=C\c1ccc(-c2cc(Cl)ccc2Cl)o1)C(=O)Nc1ccccc1C(=O)O`, the Potency is 12.2 µM (active).

For `CCOC(=O)N1CCN(S(=O)(=O)N2CCCC(C(=O)NCc3cc(OC)ccc3OC)C2)CC1` (stereo unspecified), the Potency result was “inactive”.

In the case of `O=C(Nc1ccccn1)c1sc2ccc([N+](=O)[O-])cc2c1Cl`, the Potency entry was “inactive”.

As for `COc1cccc(CNS(=O)(=O)c2cnc(N)nc2)c1`, the Potency entry was “inactive”.

For `CCC1Oc2ccccc2N(CC(=O)NCc2ccc(C)cc2)C1=O` (stereo unspecified), the Potency result is “inactive”.
